Screening data deposited in PubChem by National Center for Advancing Translational Sciences (NCATS).
A selection: hits, their analogues and other compounds. The true share with any hit is near 19%.
DT40 TDP1 CPT: growth inhibition of DT40 Tdp1-/-;hTDP1 cells with camptothecin (screen for TDP1 inhibitors); chicken DT40 Tdp1-/-;hTDP1 cells + 20 nM CPT, ATP luminescence, 48 h; Potency, µM (series often up to 46.2 µM), for inactives: top-dose activity change, negative = growth inhibition, hits mostly inhibitors; actives 12% (n = 420,000); AID 686979; note: nearly all actives have a fitted effect of over 55% in size
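Chicken DT40 Tdp1-/- cells complemented with human TDP1, 400 cells/well, exposed to compounds plus 20 nM camptothecin for at least 48 h at 37 C; viability read as ATP content by CellTiter-Glo luminescence.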
RORg inh: ROR gamma (mouse) transcription inhibition | P51450 | Drosophila S2 Gal4-RORgamma UAS-luciferase reporter, 20 h | Potency, µM (titrated, usually from 53.6 µM), without a hit: at the top dose activity change, negative = inhibition, usual class: inhibitors | actives 5.4% (n = 310,000); note: nearly all actives have a fitted effect of over 60% in size
Target sequence (P51450 whole entry, looked up, the tested form may be a part): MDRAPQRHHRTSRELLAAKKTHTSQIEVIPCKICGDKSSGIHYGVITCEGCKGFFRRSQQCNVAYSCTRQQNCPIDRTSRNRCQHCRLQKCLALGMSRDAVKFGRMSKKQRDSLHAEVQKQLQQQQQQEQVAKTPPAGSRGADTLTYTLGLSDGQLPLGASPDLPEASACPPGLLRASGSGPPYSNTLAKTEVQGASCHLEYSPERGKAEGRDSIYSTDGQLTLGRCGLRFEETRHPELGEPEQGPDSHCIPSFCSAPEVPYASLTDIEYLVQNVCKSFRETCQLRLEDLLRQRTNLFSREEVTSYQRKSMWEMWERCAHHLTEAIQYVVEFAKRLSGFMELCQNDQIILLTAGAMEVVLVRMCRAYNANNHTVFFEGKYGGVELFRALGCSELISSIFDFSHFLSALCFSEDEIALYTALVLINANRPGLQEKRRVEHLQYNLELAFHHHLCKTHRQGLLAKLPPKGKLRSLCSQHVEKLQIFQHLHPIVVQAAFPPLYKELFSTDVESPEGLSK
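Luminescence from a UAS-regulated Photinus luciferase reporter in stably transfected Drosophila Schneider cells is measured; decreased signal marks ROR gamma inhibition. Fusion expression is induced by 700 uM copper sulfate for 20 hr.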
TDP1 inh: inhibitors of human tyrosyl-DNA phosphodiesterase TDP1; recombinant TDP1, AlphaScreen DNA substrate cleavage; Potency, µM (series often up to 130 µM), for inactives: at the highest dose activity change, negative = inhibition, usual class: inhibitors; actives 0.28% (n = 350,000); AID 485290; note: nearly all actives have a fitted effect of over 40% in size
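Here, a 5' biotin and 3' phosphotyrosine-FITC DNA oligonucleotide reports Tdp1 activity: intact substrate bridges AlphaScreen beads, while cleavage leaves a 3' phosphate and drops signal. All incubations at room temperature.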
Gal4-VP16 FLuc: Gal4-VP16 reporter inhibition counter-screen | Drosophila S2 Gal4-VP16 UAS-luciferase, luminescence, 20 h | Potency, µM (series often up to 53.6 µM), for the others: at the highest dose activity, negative = inhibition, actives largely listed as inhibitors | actives 3.5% (n = 310,000) | AID 2546;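 note: Gal4-VP16 expression switched on by copper sulfate through the metallothionein promoter; nearly all actives have a fitted effect of over 50% in size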
DT40 TDP1 no CPT: qHTS for Inhibitors of human tyrosyl-DNA phosphodiesterase 1 (TDP1): qHTS in cells in absence of CPT | DT40 Tdp1-/- hTDP1 cells, no CPT, ATP luminescence, 48 h | Potency, µM (titrated, usually from 46.2 µM), inactives show at the highest dose activity change, negative = growth inhibition, hits mostly inhibitors | actives 15% (n = 420,000); note: nearly all actives have a fitted effect of over 55% in size
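No-CPT arm: Tdp1-/-;hTDP1 DT40 cells (400/well) plus compounds, incubated ≥48 hr at 37 °C. Readout CellTiter-Glo luminescence.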
* hit, by the source's call; ? = inconclusive; / = not tested or not shown; [ ] = another dose, or the depositor's remark. Calls come from the whole dose curve; as a rule, active = well fitted curve in the direction sought with a large enough effect; inconclusive = small, poorly fitted or top-dose-only effect, or another doubt; inactive = no such curve, though single readings can be large; an effect the other way counts as inactive or inconclusive. % is set by controls: 0 for no effect and ±100 for the full control effect; potency is the fitted concentration of half-maximal effect.

SMILES | DT40 TDP1 CPT | RORg inh | TDP1 inh | Gal4-VP16 FLuc | DT40 TDP1 no CPT
Cc1ccc(Nc2cc(C)c3c(O)cccc3n2)cc1C | 21µM* | ? | 10% | 10µM* | 15µM*
COC(=O)c1cn(NC(=O)c2ccc3c(c2)OCO3)c(=O)c2ccccc12 | -9% | 36% | 9% | 7% | -19%
COc1cccc(NC(=O)CN2C(=O)CSc3ccc(S(=O)(=O)N4CCCC4)cc32)c1 | ? | / | 3% | / | ?
CCNC(=O)CSc1nc2ccccc2c(=O)n1OC | 1% | 23% | 2% | 2% | 7%
CCOC(=O)c1c(NC(=O)/C=C/C(=O)O)sc(C)c1-c1ccc(C)c(C)c1 | ? | 10µM* | 3% | 6% | ?
O=C(NCc1cccc(F)c1)c1ccc(CS(=O)c2ccccc2Cl)o1 (stereo not drawn) | 16µM* | / | 5% | / | 23µM*
COc1cc(S(=O)(=O)NC(Cc2c[nH]c3ccccc23)C(=O)O)ccc1NC(C)=O (stereo not drawn) | 3% | -6% | / | 6% | -8%
Cc1ccc(C(=O)N2CCN(c3ncccn3)CC2)cc1NC1=NC2CS(=O)(=O)CC2S1 (stereo not drawn) | 1% | -2% | / | -2% | -3%
CC(CNC(=O)c1ccco1)NC(=O)c1ccco1 (stereo not drawn) | 25% | -7% | / | 0% | -1%
S=C(N/N=C/c1ccc(Br)cc1)N1CCCCC1 | 1.2µM* | 1.4µM* | 5% | 0.89µM* | ?
Cc1ccc2[nH]c(=O)c(CN(CC3CCCO3)C(=S)NCc3ccco3)cc2c1 (stereo not drawn) | ? | ? | -14% | -9% | 21µM*
Cc1cccc(C2=NN(c3ccccc3)[C@H](CO)[C@H]2c2ccc(Cl)cc2)c1 | ? | 33% | -14%[56.1 µM] | 40µM* | ?
CCC1CN(C(=O)Nc2cc(C)cc(C)c2)c2ccccc2O1 (stereo not drawn) | ? | / | 4% | / | ?
Fc1ccccc1/C=N/N1CCN(Cc2ccccc2Cl)CC1 | ? | 23% | / | -2% | ?
CCCN1CCN(CCCNC(=O)c2ccc3c(Cl)c4c(nc3c2)CCCC4)CC1 | 21µM* | -13% | 3% | -12% | 8.2µM*
O=C(O)c1cc(-c2ccc(/C=C3\NC(=O)N(c4ccccc4)C3=O)o2)ccc1Cl | ? | 1% | 8.9µM* | -8% | 4.1µM*
Cc1noc2ncnc(N3CCCC(C(=O)Nc4cccc(C(F)(F)F)c4)C3)c12 (stereo not drawn) | 15µM* | / | 5% | / | 18µM*
O=C(NP(=O)(N1CCCC1)N1CCCC1)C1=C(N2CCOCC2)/C(=C/c2cccc([N+](=O)[O-])c2)CC1 | 3% | -77% | 5% | 4% | 4%
CCOC(=O)c1sc(NC(=O)c2ccc3nc[nH]c3c2)nc1C | ? | ? | / | -19% | 8.2µM*
O=C(COC(=O)C1CC1)Nc1nc(-c2ccc(F)c(F)c2)cs1 | 21µM* | / | -12%[0.505 µM] | / | 10µM*
COC(=O)N1C(=O)[C@](c2ccsc2)(C(C)C)N1C(=O)OC | 15µM* | 2% | / | -2% | ?
O=Cc1ccc(OCc2ccc3ccccc3c2)cc1 | -28% | -37% | / | -25% | -25%
CC1CCC2(CC1)NC(=O)N(CC(=O)NCc1cccs1)C2=O (stereo not drawn) | -5% | 20% | -3% | 3% | -16%
O=C(NCCO)c1ccc2nc(-c3ccco3)c(-c3ccco3)nc2c1 | ? | -12% | / | -3% | 21µM*
Cc1ccc(-c2noc(CCC(=O)N3CCN(c4cc(C)ccc4C)CC3)n2)cc1 | -15% | / | -4%[56.1 µM] | / | -19%
SMILES | DT40 TDP1 CPT | RORg inh | TDP1 inh | Gal4-VP16 FLuc | DT40 TDP1 no CPT
COc1cc(CN2CCC(C(=O)NC(c3ccc(-c4ccccc4)cc3)c3cnccn3)CC2)cc(OC)c1 (stereo not drawn) | 9.2µM* | / | / | / | 23µM*
CSc1nc(C)c2cc(C)oc2n1 | 0% | 15% | 10% | 4% | -17%
CCn1c(=O)cc(SCC(=O)Nc2ccc(C)cn2)c2ccccc21 | ? | -2% | 1% | 26% | 29µM*
CCN(CC)CCCNC(=O)c1nn(-c2ccc(C)cc2)c(=O)c2c1c1ccccc1n2C | ? | / | 5% | / | ?
O=C(NCCCc1ccccc1)c1cccc([N+](=O)[O-])c1 | -25% | 15% | -3% | 8% | -26%
C=CCn1c(=N)n(CC(O)COc2ccccc2OC)c2ccccc21 (stereo not drawn) | ? | 1% | 2% | -4% | ?
CC(NC(=O)c1ccc(=O)oc1)c1ccccc1 (stereo not drawn) | ? | 1% | / | 4% | ?
N=c1n(CCO)c2ccccc2n1CCOc1ccc(Cl)cc1Cl | 6.5µM* | 15% | 6% | 1% | 5.8µM*
CC(C)(C)c1cc(CSC(=S)NC2CCS(=O)(=O)C2)c(Br)c(C(C)(C)C)c1 (stereo not drawn) | 6.5µM* | ? | -3% | ? | 12µM*
COc1ccc2c3c([nH]c2c1)C(C)N(CCC(=O)NN)CC3 (stereo not drawn) | 0% | -18% | / | 1% | -19%
COc1ccc(NC(=O)Nc2nnc(Cc3ccc(F)cc3)s2)cc1 | -21% | -21% | / | 16% | 26µM*
COc1ccc(N(C(=O)CNC(=O)c2cccs2)C(C(=O)NCC2CCCO2)c2ccc(OC)c(OC)c2)cc1 (stereo not drawn) | -17% | -12% | 5% | -7% | -10%
Cc1oc(-c2ccccc2NS(C)(=O)=O)nc1CN(C)Cc1ccc(Cl)cc1 | -5%[9.04 µM] | / | / | / | 21µM*
Cc1cc(C)c(OCC(=O)Nc2ccccc2N2CCOCC2)c(C)c1 | 14µM* | 34% | -4% | -7% | 22µM*
CCc1ccc(N2C(=O)Cc3c2nc(N)c(C#N)c3N)cc1 | -11% | 37% | 7% | 11% | -2%
Cn1ccsc1=NC(=O)c1ccc([N+](=O)[O-])o1 | 18µM* | 15% | 6% | 8% | ?
COc1ccccc1NC(=S)NCCC(c1ccccc1)c1ccccc1 | ? | 11µM* | 5% | ? | ?
Cc1ccc2cc(CCNC(=O)c3ccc(C)c([N+](=O)[O-])c3)c(=O)[nH]c2c1 | 21µM* | ? | 5% | -10% | ?
CCc1cc2c(=O)c(-c3ccc4c(c3)OCCO4)coc2cc1OS(C)(=O)=O | -14% | ? | 3% | -14% | ?
CNc1ccc2ncc(-c3ccc(OC)c(OC)c3)n2n1 | 2.6µM* | / | / | / | 2.1µM*
Cc1cc(NS(=O)(=O)c2ccc(Nc3nc(-c4sc(C)nc4C)cs3)cc2)no1 | / | 0% | -2% | 5% | /
